Bioassay records: PubChem BioAssay, National Center for Advancing Translational Sciences (NCATS)
HT1080 IDH1KD tx: toxicity to HT-1080 IDH1 knockdown cells (counter line); hit rate 2% among 360,000; Potency, µM (doses to about 46.1 µM), usual class: cytotoxic; HT-1080 IDH1 knockdown viability, ATP luminescence, 48 h
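HT-1080-IDH1KD cells (IDH1 knocked down), 750/well in RPMI with 5% FBS, treated with compound 48 h at 37 degrees C. Viability by CellTiter-Glo luminescence, normalised to DMSO and no-cell wells; concentration-response curves classed.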
KB-3-1 tox: kills parental KB-3-1 adenocarcinoma cells. KB-3-1 viability, CellTiter-Glo ATP luminescence, 72 h. Potency, µM (highest dose often 46.1 µM), hits mostly cytotoxic. hit rate 1.4% among 400,000. AID 1347075; note: nearly all actives have a fitted effect of over 60% in size
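Parental KB-3-1 adenocarcinoma cells in phenol-red-free DMEM with 10% FBS were pin-treated with compounds at several concentrations, incubated 72 h at 37 °C, and viability read by CellTiter-Glo luminescence; concentration-effect curves were fitted after normalization.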
DT40 TDP1 CPT: growth inhibition of DT40 Tdp1-/-;hTDP1 cells with camptothecin (screen for TDP1 inhibitors) | chicken DT40 Tdp1-/-;hTDP1 cells + 20 nM CPT, ATP luminescence, 48 h | Potency, µM (doses to about 46.2 µM), usual class: inhibitors | hit rate 12% among 420,000; note: nearly all actives have a fitted effect of over 55% in size
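Chicken DT40 Tdp1-/- cells complemented with human TDP1, 400 cells/well, exposed to compounds plus 20 nM camptothecin for at least 48 h at 37 C; viability read as ATP content by CellTiter-Glo luminescence.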
TDP1 cell noCPT: qHTS for Inhibitors of human tyrosyl-DNA phosphodiesterase 1 (TDP1): qHTS in cells in absence of CPT | DT40 Tdp1-/- hTDP1 cells, no CPT, ATP luminescence, 48 h | Potency, µM (titrated, usually from 46.2 µM), actives largely listed as inhibitors | hit rate 15% among 420,000; note: nearly all actives have a fitted effect of over 55% in size
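Compound effects on proliferation are scored in DT40 Tdp1-/-;hTDP1 cells in the absence of CPT. ATP levels (CellTiter-Glo luminescence) are recorded after a ≥48 hr, 37 °C incubation.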
KB-V1 MDR tox: kills drug-selected multidrug resistant KB-V1 cells. KB-V1 MDR cells viability, CellTiter-Glo, 72 h. hit rate 3.4% among 400,000. Potency, µM (top dose mostly 46.1 µM), usual class: cytotoxic; note: nearly all actives have a fitted effect of over 60% in size
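qHTS viability screen in drug-selected KB-V1 MDR cells: 72 h compound treatment at 37 degrees C, ATP luminescence end point.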
HT1080NT lethal: kills 2HG-producing HT-1080-NT fibrosarcoma cells; HT-1080-NT fibrosarcoma viability, CellTiter-Glo ATP luminescence, 48 h; Potency, µM (highest dose often 46.1 µM), usual class: cytotoxic; hit rate 1.6% among 360,000; AID 686970;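 note: NT is the 2HG producing partner of a matched IDH1 knockdown line; nearly all actives have a fitted effect of over 55% in size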
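750 cells/well, RPMI + 5% FBS; 2 h settle, compound pin-transfer, 48 h at 37 degrees C. CellTiter-Glo 10 min RT, luminescence. Normalized to DMSO and media-only wells.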
A number is an active result; – = inactive; ? = inconclusive; · = no result given; [ ] = another dose, or the depositor's remark. Most compounds without a hit are left out; they make up all but 19% or so of the library. Calls come from the whole dose curve; as a rule, active = well fitted curve in the direction sought with a large enough effect; inconclusive = small, poorly fitted or top-dose-only effect, or another doubt; inactive = no such curve, though single readings can be large; an effect the other way counts as inactive or inconclusive.

SMILES | HT1080 IDH1KD tx | KB-3-1 tox | DT40 TDP1 CPT | TDP1 cell noCPT | KB-V1 MDR tox | HT1080NT lethal
COc1ccc(CCNC(=O)c2ccc3nc(-c4ccco4)c(-c4ccco4)nc3c2)cc1OC | ? | ? | 21µM | 21µM | 7.3µM | ?
CCCCNC(=O)c1ccc2nc(-c3cccs3)c(-c3cccs3)nc2c1 | · | – | ? | 20µM | – | ·
CCOC(=O)C(=CNc1cc(C)ccc1-n1cccc1)C(=O)OCC | – | – | 18µM | 16µM | – | –
CSCCC(NC(=O)c1ccccc1Cl)C(=O)NCC(c1ccco1)N1CCCCC1 (configuration not stated) | – | – | – | – | – | –
O=S1(=O)N=C(Nc2cccc(C(F)(F)F)c2)c2ccccc21 | · | – | ? | ? | – | ·
Nc1nc(N)c(N=Nc2ccccc2)c(=O)[nH]1 | ? | – | 21µM | 5.8µM | – | –
CCOC(=O)CNC(c1ccccc1)c1cc(Br)ccc1NC(=O)c1cccc(Cl)c1 (configuration not stated) | · | – | ? | 23.1µM | ? | ·
CC(=O)NC(CC(C)C)C(=O)O (configuration not stated) | – | – | – | – | – | –
Cc1ccsc1C(=O)N(Cc1cc2ccc(F)cc2nc1N1CCC(O)CC1)CC1CCCO1 (configuration not stated) | · | · | –[9.04 µM] | – | · | ·
CCC(=O)N1N=C(c2c(-c3ccccc3)c3cc(Cl)ccc3[nH]c2=O)CC1c1ccco1 (configuration not stated) | ? | – | 18µM | 23µM | – | ?
Cc1ccnc(NC(=O)/C=C/c2cccs2)c1 | ? | ? | ? | 11.6µM | 11.6µM | ?
O=C(NC1CCCCC1)C(c1ccc2ncccc2c1)N(Cc1ccco1)C(=O)c1ccc2c(c1)OCCO2 (configuration not stated) | – | ? | ? | ? | – | –
Cc1cc(C)c(OCC(=O)N(Cc2ccc(N(C)C)cc2)C2CCS(=O)(=O)C2)c(C)c1 (configuration not stated) | – | – | – | 23µM | – | –
COc1cc(C2c3c(-c4ccccc4O)n[nH]c3C(=O)N2CCO)ccc1OCC(C)C (configuration not stated) | · | – | ? | ? | – | ·
Cc1csc(NC(C)c2nc3cc(Cl)c(N4CCCCC4)cc3n2CCOCCO)n1 (configuration not stated) | – | – | ? | ? | – | –
O=C(NCCc1cnn(-c2ccccc2)c1)c1cc(COc2c(F)cccc2F)on1 | – | – | ? | ? | – | –
CCCCNC(=O)C1CC(c2c(Cl)cccc2Cl)=NO1 (configuration not stated) | – | – | 9.2µM | 9.2µM | – | –
COc1ccccc1C(=O)Nc1ccc(Br)cc1C | – | ? | – | – | ? | –
O=c1[nH]c(CNCc2cccnc2)nc2ccccc12 | – | – | – | – | ? | –
CN(N)c1nc(C(F)(F)F)nc2ccccc12 | – | – | – | – | – | –
Cc1ccc(NC(=O)N2CC3CCCN3c3ccccc32)cc1C (configuration not stated) | · | – | 18µM | 23µM | – | ·
O=C(COC(=O)C1CCN(S(=O)(=O)c2ccccc2)CC1)NC(=O)c1ccc(OC(F)F)cc1 | – | – | – | – | – | –
Cc1ccc(-n2ncc3c(N4CCN(c5ccccc5)CC4)ncnc32)cc1C | · | – | ? | 13µM | – | ·
COC(=O)CNC(c1ccccc1)c1cc(Br)ccc1NC(C)=O (configuration not stated) | – | – | – | – | – | –
O=C(Nc1ccc(F)cc1)c1nc[nH]c1C(=O)Nc1ccc([N+](=O)[O-])cc1 | – | ? | ? | 15µM | – | –
CCOCCCNC(=O)NC(C)c1c(-n2cccc2)sc2c1CCN(CC)C2 (configuration not stated) | · | · | 13µM | 16µM | · | ·
CCCc1nnc(NC(=O)C2CCCO2)s1 (configuration not stated) | – | – | – | – | – | –
CCOc1ccc(NC(=O)NC(C)c2c(-n3cccc3)sc3c2CCN(CC)C3)cc1 (configuration not stated) | · | · | 21µM | 18µM | · | ·
O=C(Nc1cccc(-c2nc3ncccc3o2)c1)c1ccc(-c2cccc(Cl)c2Cl)o1 | · | – | 5.8µM | 6.5µM | 6.5µM | ·
